The panel holds about 83,000 compounds, 20% with a hit somewhere; the sample as a whole holds those more often.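 Interpretation: 100, growth as untreated; towards 0, rising growth inhibition; 0, no net growth; 0 to -100, cell death. Compounds scoring below 10 were considered active.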 A number with no mark means an inactive call. Calls of active or inactive are those of the source.
Tested on: HL-60(TB) leukemia
Assay: NCI-60 one-dose screen, 48 h (100 = growth as untreated, 0 = no growth, -100 = all killed)
Conditions: 10 µM unless noted

SMILES | growth
O=C(Nc1ncc(Cc2cc(C(F)(F)F)ccc2Cl)s1)C(=S)N1CCOCC1 | 98.1%
COc1ccc(Cl)cc1NC(=O)c1cc2c(n1C)-c1nc(NC(=O)C(C)(C)C)sc1CC2 | 82.7%
Fc1ccc2[nH]c3c(NCCCN4CCOCC4)ncnc3c2c1 | 109%
Nc1c(C(=O)c2ccccc2)sc2nc(-c3cccs3)ccc12 | 9.36% (active)
CNC(=O)c1cc(Oc2ccc3nc(NC(=O)Nc4ccc(CN5CCOCC5)c(C(F)(F)F)c4)sc3c2)ccn1 | 17.1%
C#CCOc1nc(C)cc(C)c1C#N | 89.5%
Clc1ccc(Nc2ccnc(NCCNc3ccnc4cc(Cl)ccc34)n2)cc1 | -71% (active)
CC1=CCC(OC(=O)C(C)(C)CCC(O)(C(=O)OC2(C(C)C)CCC3(C)OC3C2)C(C)C)(C(C)C)CC1 (stereo unspecified) | -43.1% (active)
Cc1ccc(S(=O)(=O)n2cc(C(=O)C(=O)N3CCOCC3)c3ccccc32)cc1 | 66.6%
CC(C)(C)OC(=O)N[C@@H](Cc1ccccc1)C(=O)N(Cc1ccccc1)C1(C(=O)NCc2ccccc2)CCN(Cc2ccccc2)CC1 | 7.23% (active)
CC(=O)c1c(Nc2cccc(F)c2)[nH]c2c(Cl)cc(Cl)c(Cl)c2c1=O | -36.5% (active)
Cc1ccc(Cl)cc1NC(=O)c1cc2ccccc2cc1O | -49.5% (active)
CCSc1cnnc2ccccc12 | 91.5%
CC1(C(=O)O)CCC(N)(C(=O)O)C1(C)C (stereo unspecified) | 101%
CCN(CC)c1ccc(/C=N/NC(=O)CSc2nc3ccccc3c(=O)n2CCc2ccc(S(N)(=O)=O)cc2)c(O)c1 | -18.7% (active)
COc1cc(C(=O)c2c(-c3ccccc3)oc3ccccc23)cc(OC)c1O | 5.07% (active)
c1ccc2c(c1)oc1cc3sccc3nc12 | 103%
CCCCCCCCc1cc(Cl)c(O)c(Cl)c1 | 101%
CN(C)c1ccc(/C=N/NC(=O)c2cccc3ccccc23)c(Cl)c1 | -2.75% (active)
N#CSCc1ccc(CSC#N)c(Cl)c1 | 23%
C[n+]1c2ccccc2nc2ccc(NCCO)cc21 | 70.6%
COC(=O)Nc1ccc2ccc3c(NC(=O)OC)ccc4ccc1c2c43 (tested in a mixture with another compound) | 33.8%
O=c1oc2ccccc2cc1-c1nn(-c2ccccc2)cc1-c1nn[nH]n1 | 96.8%
N#Cc1c[nH]n2ccnc12 | 123%
Cc1ccc(-c2nc(/C=C3/C(=O)N(C)c4ccc(F)cc43)c3ccccn23)cc1 | 102%
c1ccc(C2Cc3ccccc3C2=NC2CCCCC2)cc1 (stereo unspecified) | 98.2%

SMILES | growth
N#Cc1ccc(-n2nnc3ccccc32)cc1C#N | 108%
COc1cccc(NCc2nnc(Nc3ccc(Cl)cc3)c3ccccc23)c1 | -27.1% (active)
C=C1C(=O)O[C@H]2[C@H]1CC/C(CNC(=O)c1c[nH]c3ccc(F)cc13)=C\CC[C@@]1(C)O[C@@H]21 | -35% (active)
Cc1ccc(-c2onc3c(=O)[nH]nc(-c4ccccc4)c23)cc1 | -8.12% (active)
O=S(=O)(O)c1ccc(F)cc1 | 93.8%
O=C1c2ccccc2NC(c2cn(-c3ccccc3)nc2-c2cccs2)N1Cc1ccccc1 (stereo unspecified) | -6.57% (active)
Cc1ccc(-c2nc3nc(-c4ccc(F)cc4)nc(N4CCCNCC4)c3o2)cc1 | -70.3% (active)
CCC(C)C(N)C(=O)NNc1n[nH]c(=S)n1N (stereo unspecified) | 100%
COc1ccc(/C=N/NC(=O)c2cccc3cc[nH]c23)cc1O | 10.1%
CC(=O)OCCC(C)CCC=C(C)C (stereo unspecified) | 108%
CCCC(NC(=O)OCc1ccccc1)C(=O)O (stereo unspecified) | 44.9%
CC(=O)c1ccc(NS(=O)(=O)c2cccc(C(=O)Nc3ccc(Br)cc3)c2)cc1 | 47.3% [25 µM]
COC1CC(N)C2OC(c3ccccc3)OCC2O1 (stereo unspecified) | 102%
COc1ccccc1/C(C)=N/NC(=O)CSc1nc2ccccc2c(=O)n1Cc1ccc(S(N)(=O)=O)cc1 | 101%
COc1cc2c(cc1OC)C(=O)C(CC1CCN(C(=O)Nc3ccc(C)cc3)CC1)C2 (stereo unspecified) | 125%
C#CCOc1cccc(-c2ncnc3cc(NC(=O)CCl)ccc23)c1 | -29.7% (active)
CC1(C)NC2=C(C(Nc3cccnc3)N1)C(c1ccc([N+](=O)[O-])cc1)C(C(=O)c1ccc(N=[N+]=[N-])cc1)O2 (stereo unspecified) | 104%
O=C1OC(/C=C/c2ccccc2)=NC/1=C/c1ccccc1[N+](=O)[O-] | 96.2%
O=[N+]([O-])/C(=C/C=C/c1ccccc1)c1ccccc1 | -2.71% (active)
OC1Cc2ccccc2C1 | 100%
COc1cc(C2CC(c3ccc(C)cc3)=NN2C=O)ccc1Oc1nc2c(c(=O)n(C)c(=O)n2C)n1C (stereo unspecified) | 111%
Cc1ccc(NCCNCC(C)(C)O)c2c(=O)c3ccc(Cl)cc3sc12 | -48.3% (active)
CCCCNC(=O)Oc1ccc(/C(=C(\C)c2ccc(Cl)cc2)c2ccc(OCCN3CCCCC3)cc2)cc1 | 64.9%
CC(=O)O[C@H]1CC[C@]2(C)[C@H]3C(=O)C=C4[C@@H]5C[C@](C)(C(=O)N6CCCNCC6)CC[C@]5(C)CC[C@@]4(C)[C@]3(C)CC[C@H]2C1(C)C | -61.9% (active)
c1ccc(CCc2ccccc2-c2cc(-c3ccccc3)on2)cc1 | 76.2%

From PubChem BioAssay (NCI)
